Source: PubChem (National Center for Advancing Translational Sciences (NCATS))
FUS suppressor: suppressors of FUS proteinopathy in yeast; S. cerevisiae FUS-expressing, growth rescue, OD600, 24 h; Potency, µM (top dose mostly 76.6 µM), hits mostly activators; actives 0.24% (n = 390,000); AID 1347120;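 note: plate controls were DMSO vehicle for no effect and reference control for full effect; nearly all actives have a fitted effect of over 55% in size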
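Galactose (2%) drives FUS expression in yeast precultured in raffinose; seeding density OD 0.005. Test compounds incubated 24hr at 30C and 99% humidity before absorbance at 600 nm was measured.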
aSyn rescue: alpha-synuclein toxicity inhibition in yeast. Yeast expressing alpha-synuclein, growth rescue, BacTiter-Glo, 24 h. AID 652106. Potency, µM (doses to about 46.1 µM), inactives show at the highest dose growth rescue (activation), actives largely listed as activators. actives 0.14% (n = 370,000); note: % of control where 0% means no effect; nearly all actives have a fitted effect of over 65% in size
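Rescue of yeast growth: cells expressing toxic alpha-synuclein, induced in galactose at OD600 0.02, incubated with compound 24 h at 30 C. ATP luminescence quantified growth; inhibitors of toxicity appear as activators.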
TDP-43 yeast inh: inhibitors of TDP-43 toxicity in yeast | TDP-43 expressing yeast growth rescue, BacTiter-Glo, 24 h | Potency, µM (highest dose often 46.1 µM), without a hit: at the top dose growth rescue (activation), actives largely listed as activators | actives 1.8% (n = 410,000) | AID 652104; note: % of control where 0% means no effect; nearly all actives have a fitted effect of over 50% in size
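Growth rescue of TDP-43-toxic yeast measured as ATP luminescence (BacTiter-Glo). Cells grown to mid-log in raffinose, induced in galactose at OD600=0.02, exposed to compound 24 hr at 30 deg C.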
Abeta rescue: A-beta toxicity reversal in yeast | Potency, µM (doses to about 46.1 µM), most hits filed as activators | actives 0.063% (n = 410,000) | yeast expressing A-beta42, growth rescue, OD600, 48 h; response scale: 0% DMSO, 100% iron-clioquinol control; note: nearly all actives have a fitted effect of over 55% in size
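Yeast growth medium received pinned compounds, then yeast cells expressing toxic A-beta were added; plates incubated at 30 C for 48 hr. Growth read as absorbance at 600 nm, normalized to DMSO and equimolar FeCl3 plus clioquinol controls.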
Starred values were filed as active, the others as inactive; i = inactive; / = not tested or not shown. Compounds with a hit are over-represented: about 2.1% of the library has one in this group of screens. Calls come from the whole dose curve; as a rule, active = well fitted curve in the direction sought with a large enough effect; inconclusive = small, poorly fitted or top-dose-only effect, or another doubt; inactive = no such curve, though single readings can be large; an effect the other way counts as inactive or inconclusive. Potency is the fitted concentration of half-maximal effect.

SMILES	FUS suppressor	aSyn rescue	TDP-43 yeast inh	Abeta rescue
FC(F)(F)c1nc(=S)c2ccccc2[nH]1	i	-4%	10µM*	i
CC(=O)Nc1cccc(C(=O)OCC(=O)NC(=O)Cc2ccccc2)c1	i	1%	-2%	i
CN1C(=O)C[C@@](C#N)(C(=O)NCC(F)(F)F)[C@H]1c1ccccc1	i	/	/	/
COc1ccc(CCNC(=O)Nc2ccc3c(c2)[C@]2(CC(=O)N(CC(C)C)C2c2ccccc2)C(=O)N3C)cc1OC (stereo partly specified)	i	/	/	/
C=C(CC[C@]12OC(C(=O)O)C(O)(C(=O)O)C(C(=O)O)(O1)C(OC(=O)/C=C/[C@@H](C)C[C@@H](C)CC)C2O)[C@@H](OC(C)=O)[C@H](C)Cc1ccccc1 (stereo partly specified)	/	2%	/	/
Cc1cccc(C)c1NC(=O)c1nc(S(=O)(=O)Cc2ccccc2)ncc1Cl	i	19%	10µM*	i
CC(=O)c1ccc(NC(=O)Cn2nc(N3CCN(c4ccccc4)CC3)ccc2=O)cc1	i	/	0%	i
